This is a sample that favours compounds with a hit; in the whole collection about 19% have one here.
KB-3-1 tox: kills parental KB-3-1 adenocarcinoma cells. KB-3-1 viability, CellTiter-Glo ATP luminescence, 72 h. Potency, µM (doses to about 46.1 µM), usual class: cytotoxic. actives 1.4% (n = 400,000). AID 1347075; further: nearly all actives have a fitted effect of over 60% in size
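KB-3-1 cells, DMEM (no phenol red) + 10% FBS; compound by pin transfer, 72 h, 37 °C. Readout: CellTiter-Glo luminescence after 10 min. Data normalized, curve-fitted.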
DT40 TDP1 no CPT: qHTS for Inhibitors of human tyrosyl-DNA phosphodiesterase 1 (TDP1): qHTS in cells in absence of CPT | AID 686978, 2013 | actives 15% (n = 420,000) | Potency, µM (top dose mostly 46.2 µM), usual class: inhibitors | DT40 Tdp1-/- hTDP1 cells, no CPT, ATP luminescence, 48 h; further: nearly all actives have a fitted effect of over 55% in size
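Readout: luminescence from CellTiter-Glo after 30 min in the dark at RT. Cells: DT40 Tdp1-/- with stable hTDP1, 400/well. Exposure: compounds alone, ≥48 hr, 37 °C.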
HT1080 IDH1KD tx: toxicity to HT-1080 IDH1 knockdown cells (counter line); HT-1080 IDH1 knockdown viability, ATP luminescence, 48 h; actives 2% (n = 360,000); Potency, µM (doses to about 46.1 µM), most hits filed as cytotoxic
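Using the IDH1-knockdown HT-1080 line run in the same batch and compound series as the NT line, viability after 48 h at 37 °C was determined by CellTiter-Glo luminescence and expressed as % activity.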
HT1080NT lethal: kills 2HG-producing HT-1080-NT fibrosarcoma cells; Potency, µM (doses to about 46.1 µM), usual class: cytotoxic; actives 1.6% (n = 360,000); HT-1080-NT fibrosarcoma viability, CellTiter-Glo ATP luminescence, 48 h;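 further: NT is the 2HG producing partner of a matched IDH1 knockdown line; nearly all actives have a fitted effect of over 55% in size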
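A 48-hour cytotoxicity screen used HT-1080-NT cells plated 2 hours before compound delivery. ATP-based CellTiter-Glo luminescence measured viability, normalized to DMSO and no-cell controls.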
KB-V1 cytotox: kills drug-selected multidrug resistant KB-V1 cells; KB-V1 MDR cells viability, CellTiter-Glo, 72 h; Potency, µM (doses to about 46.1 µM), most hits filed as cytotoxic; actives 3.4% (n = 400,000); further: nearly all actives have a fitted effect of over 60% in size
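Compound-treated KB-V1 multidrug-resistant cells, 72 h, 37 degrees C; viability by CellTiter-Glo. Fitted qHTS curves give the values.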
TDP1 cell CPT: growth inhibition of DT40 Tdp1-/-;hTDP1 cells with camptothecin (screen for TDP1 inhibitors) | chicken DT40 Tdp1-/-;hTDP1 cells + 20 nM CPT, ATP luminescence, 48 h | Potency, µM (titrated, usually from 46.2 µM), actives largely listed as inhibitors | actives 12% (n = 420,000); further: nearly all actives have a fitted effect of over 55% in size
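Chicken DT40 Tdp1-/- cells complemented with human TDP1, 400 cells/well, exposed to compounds plus 20 nM camptothecin for at least 48 h at 37 C; viability read as ATP content by CellTiter-Glo luminescence.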
Hits are given with their value; n = inactive; u = inconclusive; x = no result given. The call rests on the fitted dose curve; in most records, active means well fitted curve in the direction sought with a large enough effect; inconclusive means small, poorly fitted or top-dose-only effect, or another doubt; inactive means no such curve, though single readings can be large; an effect the other way counts as inactive or inconclusive.

SMILES	KB-3-1 tox	DT40 TDP1 no CPT	HT1080 IDH1KD tx	HT1080NT lethal	KB-V1 cytotox	TDP1 cell CPT
Cc1cc(C)c2nc(NNC(=O)c3ccc(S(=O)(=O)N4CCCC(C)C4)cc3)sc2c1 (stereo not given)	4.1µM	4.1µM	u	u	n	2.9µM
CCc1ccccc1NC(=O)c1ccc2c(O)c(S(=O)(=O)c3ccccc3)c(=O)[nH]c2c1	n	n	x	x	n	n
O=C(Cn1c2ccccc2c2nc3n(c(=O)c21)CCS3)N1CCCC1	n	n	n	n	n	n
COc1ccc(C(CC(=O)NCc2ccc(Cl)cc2)N2Cc3ccccc3C2=O)cc1OC (stereo not given)	x	13µM	x	x	x	18µM
C[C@@H]1C[C@H]2[C@@H]3C[C@H](F)C4=CC(=O)C=C[C@]4(C)[C@@]3(F)[C@@H](O)C[C@]2(C)[C@@]1(O)C(=O)COC(=O)C(C)(C)C	u	23µM	u	u	n	23µM
CCN(CC)c1ccc(N=Cc2ccc([N+](=O)[O-])o2)cc1	18µM	10µM	u	18µM	n	5.8µM
N#Cc1nc(-c2cccc3ccccc23)oc1NCCN1CCCCC1	u	16µM	u	u	n	18µM
CCOC(=O)C1(CCOc2ccccc2)CCN(Cc2ccc(F)c(OC)c2)CC1	n	6.5µM	u	u	u	u
COc1ccc(Cl)cc1Cn1c(C)c(C(=O)NCc2ccc(C#N)cc2)sc1=O	n	18µM	n	n	u	23µM
S=c1[nH]nc(-c2ccc(Cl)cc2)n1/N=C/C=C/c1ccco1	n	21µM	n	n	n	u
Cc1cccc(CNc2cc(-c3ccc(C(=O)N(C)C)cc3)ncn2)c1	x	n	x	x	x	n
COc1ccc(OCC(O)Cn2c(Nc3cccc(C)c3)nc3c2c(=O)n(C)c(=O)n3C)cc1 (stereo not given)	n	14.6µM	n	n	n	u
COc1ccc(C(=O)NNC(=O)Cc2nc3nc(C)cc(C)n3n2)cc1	n	n	n	n	n	n
COc1ccc(S(=O)(=O)N2CCc3ccccc32)cc1C(=O)NCCc1ccc(S(N)(=O)=O)cc1	n	n	n	n	n	n
Cc1cc2cc(CNC(=O)c3ccc(C)c([N+](=O)[O-])c3)ccc2[nH]1	n	10.3µM	n	n	n	20.6µM
CN(C)CCCNC(=O)c1ccc(-c2nc(-c3ccc(Cl)cc3)cs2)cc1	u	21µM	u	n	u	16µM
C=CCn1c(=O)c(C(=O)NCc2ccc(Cl)cc2)c(O)c2ccccc21	u	23µM	n	n	u	u
O=C(c1ccc([N+](=O)[O-])c(CS(=O)(=O)c2ccc(Cl)cc2)c1)N1CCCCC1	n	u	n	n	n	n
COCc1nc2ccccc2n1CCOc1cccc(C)c1	n	u	x	x	n	u
CCc1nnc(NC(=O)CSc2nc3[nH]ncc3c(=O)[nH]2)s1	n	n	n	n	n	n
O=S(=O)(Nc1ccc(Br)cc1F)c1ccc2nc(-c3ccccc3)[nH]c2c1	n	u	x	x	n	n
Cc1ccc(NC(=O)c2sc(-n3nc(C)c(Cc4ccc5c(c4)OCO5)c3C)nc2C)cc1Cl	n	u	x	x	n	u
CCOC(=O)c1c(C)nc2sc3c(=O)n(-c4ccc(C)cc4)cnc3c2c1-c1ccc(OC)cc1	n	n	n	n	n	n
C[C@@H]1C[C@H]2[C@@H]3C[C@H](F)C4=CC(=O)C(Cl)=C[C@]4(C)[C@@]3(F)[C@@H](O)C[C@]2(C)[C@@]1(O)C(=O)CO	x	17µM	x	x	x	u
CCOc1ccccc1N1C(=O)CC(Sc2n[nH]c(-c3ccccc3)n2)C1=O (stereo not given)	n	0.65µM	u	n	n	0.65µM
CC1CCC(NC(=O)c2nn(C)c(=O)c3ccccc23)CC1 (stereo not given)	n	n	n	n	n	n
COc1ccc(C(=O)NC(=S)NNC(=O)c2cnccn2)cc1OC	u	u	n	n	u	u
O=C1OC(COc2ccc(Br)cc2)CN1c1ccccc1 (stereo not given)	n	n	n	n	n	n

Source: PubChem
